In the supplement of paper PMC11060735:
± gives the standard deviation of the averaged measurements. In all, about 1,800 compounds were measured (“GFP- (p16Ink4a-) cell count relative to negative-control wells”: median about 0.99, lowest 2% from about 0.5 on). For the sample, the lowest values were picked, then their nearest neighbours and some compounds at random.

Tested on: mouse p16Ink4a+/- lung fibroblasts (INKBRITE, bleomycin-injured)
Test: GFP- (p16Ink4a-) cell count relative to negative-control wells (fold of vehicle); higher = more p16Ink4a- cells surviving
Settings: 1 µM; 3 days

Compound	GFP-
NS(=O)(=O)c1ccc(NC(=O)Nc2ccc(F)cc2)cc1	1.06
C#Cc1cccc(Nc2ncnc3cc4c(cc23)OCCOCCOCCO4)c1 [Icotinib]	0.916
CC(C)N(CCC(=O)c1ccc2ccccc2c1)Cc1ccccc1	0.897 ± 0.031
Sc1ncnc2[nH]cnc12 [Mercaptopurine]	1.05
Cc1cc(C)c(/C=C2\C(=O)Nc3ccccc32)[nH]1 [Semaxanib]	0.862
NC(=O)N1CCC(CC(=O)N2CCC([C@H]3c4ncc(Br)cc4CCc4cc(Cl)cc(Br)c43)CC2)CC1 [Lonafarnib]	0.808
O=C(O)CCNC(=O)c1ccccc1 [Betamipron]	1.06
CN1CC[C@@H](c2c(O)cc(O)c3c(=O)cc(-c4ccccc4Cl)oc23)[C@@H]1CO	0.807
C=C1C(=O)[C@@]23C(CC[C@@H]1[C@H]2O)[C@@]12CO[C@]3(O)[C@@H](O)[C@@H]1C(C)(C)CC[C@@H]2O (stereo partly drawn) [Oridonin]	0.884
O=C1NC(=O)/C(=C/c2cccc(C(F)(F)F)c2)S1	0.979 ± 0.056
CN1CCN(c2c(F)cc3c(=O)c(C(=O)O)cn4c3c2OCN4C)CC1 [Marbofloxacin]	1.07
CC(C)C[C@H](NC(=O)[C@H](CCc1ccccc1)NC(=O)CN1CCOCC1)C(=O)N[C@@H](Cc1ccccc1)C(=O)N[C@@H](CC(C)C)C(=O)[C@@]1(C)CO1 [Carfilzomib]	0.433
CCCCN1CCCCC1C(=O)Nc1c(C)cccc1C (stereo not drawn) [Bupivacaine]	1.13
O=C(O)CCc1ccc(NCc2cccc(Oc3ccccc3)c2)cc1	0.98
O=C(O)C1=CO[C@@H](O[C@@H]2O[C@H](CO)[C@@H](O)[C@H](O)[C@H]2O)[C@@H]2C(CO)=CC[C@H]12 [Geniposidic acid]	1.05
Cn1cc(C2=C(c3ccc(Cl)cc3Cl)C(=O)NC2=O)c2ccccc21	0.845
Cc1c(-c2ccccc2)oc2c(C(=O)OCCN3CCCCC3)cccc2c1=O [Flavoxate]	1.1
Cc1[nH]c(/C=C2\C(=O)Nc3ccccc32)c(C)c1CCC(=O)O [Orantinib]	1.09
C=CC(=O)Nc1cccc(Oc2nc(Nc3ccc(N4CCN(C)CC4)cc3)ncc2Cl)c1	0.844

Compound	GFP-
Cc1ccc(CNc2ncnc3ccc(-c4ccc(CO)o4)cc23)o1	0.793
CC(C)(C)c1nc(-c2cccc(NS(=O)(=O)c3c(F)cccc3F)c2F)c(-c2ccnc(N)n2)s1 [Dabrafenib]	0.448
Cc1ccc(-n2sc(=O)n(Cc3ccc(F)cc3)c2=O)cc1	1.1
COc1cc(Nc2ncc(F)c(Nc3ccc4c(n3)N(COP(=O)(O)O)C(=O)C(C)(C)O4)n2)cc(OC)c1OC [Fostamatinib]	0.771
Nc1nc(N)c(N=O)c(OCC2CCCCC2)n1	1.07
Clc1ccc(C(Cn2ccnc2)OCc2ccsc2Cl)c(Cl)c1 (stereo not drawn) [Tioconazole]	0.993
CCc1cnn2c(NCc3ccc[n+]([O-])c3)cc(N3CCCC[C@H]3CCO)nc12 [Dinaciclib]	0.383
CNC(=O)c1ccccc1Nc1nc(Nc2ccc(N3CCOCC3)cc2OC)ncc1Cl	0.742
C=C1CC[C@H](O)C/C1=C/C=C1\CCC[C@]2(C)[C@@H]([C@H](C)CCCC(C)(C)O)CC[C@@H]12 [Calcidiol]	1.2
CC(=O)O[C@]1(C(C)=O)CC[C@H]2[C@@H]3C=C(Cl)C4=CC(=O)[C@@H]5C[C@@H]5[C@]4(C)[C@H]3CC[C@@]21C [Cyproterone Acetate]	1.14
Cc1c(OCC(F)(F)F)ccnc1C[S@@](=O)c1nc2ccccc2[nH]1 [Dexlansoprazole]	0.956
Cn1cnc(N)c2ncnc1-2 [3-Methyladenine]	0.988
Nc1cc(C(Cl)=C(Cl)Cl)c(S(N)(=O)=O)cc1S(N)(=O)=O [Clorsulon]	1.08
CC1(C)Cc2c(-c3ccccc3)c(-c3ccc(Cl)cc3)c(CC(=O)O)n2C1 [Licofelone]	0.892
CC(C(=O)O)c1ccc2c(c1)Cc1cccnc1O2 (stereo not drawn) [Pranoprofen]	1.17
Cn1ncnc1[C@H]1c2nnc(O)c3cc(F)cc(c23)N[C@@H]1c1ccc(F)cc1	0.616 ± 0.066
CCC(=O)N1CCN(c2ccc(-n3c(=O)ccc4cnc5ccc(-c6cnc7ccccc7c6)cc5c43)cc2C(F)(F)F)CC1 [Torin 1]	0.571
COc1ccc2c(c1)c(CC(=O)N1CCOCC1)c(C)n2C(=O)c1ccc(Cl)cc1	1.15
C[C@H](NC(=O)[C@@H](O)c1cc(F)cc(F)c1)C(=O)N[C@@H]1C(=O)N(C)c2ccccc2-c2ccccc21	0.963
